# Results filed as inconclusive are left out. The source made the active and inactive calls. The call rests on the fitted dose curve; in most records, active means well fitted cell-killing curve with a large enough effect; inconclusive means small, poorly fitted or top-dose-only effect, or effect the other way; inactive means no such curve, though single readings can be large or run the other way.
# Experiment: Quantitative High-Throughput drug screen in 47 multiple myeloma cell lines against the NCATS MIPE library collection: OCIMY1_PLB cell viability assay (AID 1918979); further: nearly all actives have a fitted effect of over 35% in size;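 on viability: 100% = DMSO-only wells and 0% = cell-free media-only wells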
# Details: OCI-MY1 myeloma viability, CellTiter-Glo ATP, 48 h; series mostly up to 45.8 µM; viability: at the top concentration
# Procedure, shortened: (§1)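 Plated at 500 cells per well, myeloma lines received MIPE 4.0 compounds by pin tool. Following 48 h culture at 37 °C, CellTiter-Glo luminescence gave viability relative to DMSO and media-only controls.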
# Potency means the concentration at half of the fitted maximal effect.
Compound,viability,Potency
NC(=O)C1CCCc2c1[nH]c1ccc(Cl)cc21 (configuration not stated),112% (inactive),–
Nc1ncnc2nc(-c3ccc(N4CCOCC4)nc3)cc(-c3cccc(Br)c3)c12,125% (inactive),–
N#Cc1ccc(C(c2ccc(C#N)cc2)n2cncn2)cc1,–,3.72 µM (active)
NC[C@H](O)c1ccc(O)c(O)c1,113% (inactive),–
O=C1CCC(N2C(=O)c3ccccc3C2=O)C(=O)N1 (configuration not stated),113% (inactive),–
Cc1cc([C@@H](C)Nc2ccccc2C(=O)O)c2nc(N3CCOCC3)cc(=O)n2c1,–,8.55 µM (active)
Cc1cc2c(C(C)C)c(O)c(O)c(C=O)c2c(O)c1-c1c(C)cc2c(C(C)C)c(O)c(O)c(C=O)c2c1O,–,14.8 µM (active)
Cc1cc2c(F)c(Oc3ncnn4cc(OC[C@@H](C)O)c(C)c34)ccc2[nH]1,92.2% (inactive),–
CN(C)c1ccc(C2Nc3ccc4ccccc4c3C3=C2C(=O)CC(C)(C)C3)cc1Br (configuration not stated),92.1% (inactive),–
Clc1ccc(Nc2nnc(Cc3ccncc3)c3ccccc23)cc1,93.2% (inactive),–
O=C1CCCC2=C1C(c1[nH]ncc1Cl)N=C(Nc1nc3ccccc3o1)N2 (configuration not stated),84.7% (inactive),–
Cc1ccc(N(CC2=NCCN2)c2cccc(O)c2)cc1,137% (inactive),–
Cn1cc(-c2ccc3nnc(C(F)(F)c4ccc5ncccc5c4)n3n2)cn1,101% (inactive),–
COc1nc(-c2ccc3c(c2)OCO3)n(-c2ccc(NC(=O)CSc3ccccc3)cc2)n1,104% (inactive),–
O=c1ncn2nc(Sc3ccc(F)cc3F)ccc2c1-c1c(Cl)cccc1Cl,106% (inactive),–
CCc1cncnc1N1CCN(Cc2nc3ccc(C(F)(F)F)cc3[nH]2)CC1,84.7% (inactive),–
Cc1ccc(NC(=O)c2cccc(C(C)(C)C#N)c2)cc1Nc1ccc2ncn(C)c(=O)c2c1,–,0.264 µM (active)
CC(C)(C)OC(=O)CN(Cc1ccc(Cl)cc1)Cc1ccc([N+](=O)[O-])s1,89% (inactive),–
Cc1c(CCOc2ccc(C(=O)O)cc2)c2cc(Cl)ccc2n1C(c1ccccc1)c1ccccc1,97.3% (inactive),–
CCCn1c(=O)c2[nH]c(C34CC5CC3C[C@@H](C5)C4)nc2n(CCC)c1=O,122% (inactive),–
Cc1cc(SCc2sc(-c3ccc(C(F)(F)F)cc3)nc2C)ccc1OCC(=O)O,98.7% (inactive),–
CCC(=O)N[C@H]1CC[C@H](C(=O)N(C)c2ccc(-c3nc4ccccc4o3)cc2)C1,89.8% (inactive),–
CCCCCCCc1ccc(CCc2cccc(O)c2C(=O)O)cc1,115% (inactive),–
CC[C@@H](C)[C@H](NC(=O)[C@H](CC1CCCCC1)NC(=O)c1ccno1)C(=O)N1CCC2(CCc3ccccc32)CC1,–,16.6 µM (active)
O=C(Nc1ccc(F)c(C(F)(F)F)c1)Nc1nnc(-c2ccncc2)s1,106% (inactive),–

# Experiment: Quantitative High-Throughput drug screen in 47 multiple myeloma cell lines against the NCATS MIPE library collection: MM1S_ATCC cell viability assay (AID 1918980); further: nearly all actives have a fitted effect of over 45% in size;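 on viability (% of control): 100% = wells with DMSO only and 0% = wells with media only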
# Details: MM1S myeloma viability, CellTiter-Glo ATP luminescence, 48 h; series mostly up to 45.8 µM; viability (% of control): at the top concentration
# Procedure, shortened: as §1
Compound,Potency,viability (% of control)
Nc1ncnc2nc(-c3ccc(N4CCOCC4)nc3)cc(-c3cccc(Br)c3)c12,23.5 µM (active),–
COc1ccccc1[C@H](c1cccc2ccccc12)[C@@](C)(C#N)C(=O)N1CCC(c2cccc(C(F)(F)F)c2)CC1,5.9 µM (active),–
COc1cc(F)c(F)c(Nc2ccc(I)cc2F)c1NS(=O)(=O)C1(C[C@H](O)CO)CC1,16.6 µM (active),–
CCCc1nn(C)c2c(=O)[nH]c(-c3cc(S(=O)(=O)N4CCN(C)CC4)ccc3OCC)nc12,20.9 µM (active),–
Nc1nc2ccc(OC(F)(F)F)cc2s1,2.64 µM (active),–
Cc1cc([C@@H](C)Nc2ccccc2C(=O)O)c2nc(N3CCOCC3)cc(=O)n2c1,9.59 µM (active),–
Cc1cc2c(F)c(Oc3ncnn4cc(OC[C@@H](C)O)c(C)c34)ccc2[nH]1,16.6 µM (active),–
CN(C)c1ccc(C2Nc3ccc4ccccc4c3C3=C2C(=O)CC(C)(C)C3)cc1Br (configuration not stated),–,122% (inactive)
CCn1c(-c2nonc2N)nc2cnc(Oc3cccc(NC(=O)c4ccc(OCCN5CCOCC5)cc4)c3)cc21,18.7 µM (active),–
NCCCC(N)(C(=O)O)C(F)F (configuration not stated),0.105 µM (active),–
CCc1cncnc1N1CCN(Cc2nc3ccc(C(F)(F)F)cc3[nH]2)CC1,18.7 µM (active),–
COc1cc2c(cc1OC)CN(CCc1ccc(NC(=O)c3cccc4c(=O)c5cccc(OC)c5[nH]c34)cc1)CC2,2.64 µM (active),–

# Experiment: Quantitative High-Throughput drug screen in 47 multiple myeloma cell lines against the NCATS MIPE library collection: MM1R_ATCC cell viability assay (AID 1918981); further: nearly all actives have a fitted effect of over 35% in size
# Details: MM1R multiple myeloma cells, CellTiter-Glo viability, 48 h; series mostly up to 45.8 µM; viability (% of control): at the top concentration
# Procedure, shortened: as §1
Compound,Potency,viability (% of control)
COc1ccccc1[C@H](c1cccc2ccccc12)[C@@](C)(C#N)C(=O)N1CCC(c2cccc(C(F)(F)F)c2)CC1,4.69 µM (active),–
COc1cc(F)c(F)c(Nc2ccc(I)cc2F)c1NS(=O)(=O)C1(C[C@H](O)CO)CC1,10.5 µM (active),–
CC(C)(Sc1ccc(CCN(CCCCC2CCCCC2)C(=O)NC2CCCCC2)cc1)C(=O)O,23.5 µM (active),–
NC[C@H](O)c1ccc(O)c(O)c1,5.9 µM (active),–
COc1nc(-c2ccc3c(c2)OCO3)n(-c2ccc(NC(=O)CSc3ccccc3)cc2)n1,–,113% (inactive)
CCc1cncnc1N1CCN(Cc2nc3ccc(C(F)(F)F)cc3[nH]2)CC1,18.7 µM (active),–
Cc1ccc(NC(=O)c2cccc(C(C)(C)C#N)c2)cc1Nc1ccc2ncn(C)c(=O)c2c1,6.62 µM (active),–
CC(C)(C)OC(=O)CN(Cc1ccc(Cl)cc1)Cc1ccc([N+](=O)[O-])s1,–,78.3% (inactive)
Cc1c(CCOc2ccc(C(=O)O)cc2)c2cc(Cl)ccc2n1C(c1ccccc1)c1ccccc1,11.8 µM (active),–
CCCn1c(=O)c2[nH]c(C34CC5CC3C[C@@H](C5)C4)nc2n(CCC)c1=O,11.8 µM (active),–
COc1ccc(-c2ccc3c(N4CCOC[C@H]4C)nc(N4CCOC[C@H]4C)nc3n2)cc1CO,0.0743 µM (active),–
Cc1cc(SCc2sc(-c3ccc(C(F)(F)F)cc3)nc2C)ccc1OCC(=O)O,–,110% (inactive)
CCCCCCCc1ccc(CCc2cccc(O)c2C(=O)O)cc1,8.33 µM (active),–
CC[C@@H](C)[C@H](NC(=O)[C@H](CC1CCCCC1)NC(=O)c1ccno1)C(=O)N1CCC2(CCc3ccccc32)CC1,13.2 µM (active),–
O=C(Nc1ccc(F)c(C(F)(F)F)c1)Nc1nnc(-c2ccncc2)s1,11.8 µM (active),–

# — PubChem BioAssay (NCATS)
